# Measurements as given in PubChem BioAssay (NCATS).
# Where “and” joins values, the source holds several entries; their conditions need not be identical. Identical values can stand only once. Values without a mark were called inactive. Inconclusive results are not listed. Where a call stands in place of a potency, no number is given. Calls of active or inactive are those of the source. Unless noted, the call rests on the fitted dose curve; in most records, active means well fitted curve in the direction sought with a large enough effect; inconclusive means small, poorly fitted or top-dose-only effect, or another doubt; inactive means no such curve, though single readings can be large; an effect the other way counts as inactive or inconclusive.
# How the values were obtained:
# [1] = NCATS anti-infectives library activity on HEK293 viability as a counter-qHTS vs the C. elegans viability qHTS (AID 1745854);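 further: HEK293 cells exposed to compounds for 24 hr before the viability read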
# How it was run: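 Compound titrations (final up to 41.7 uM) were incubated with HEK293 cells for 24 hr at 37C under 5% CO2. Viable cells were quantified with CellTiter-Glo after 10 min at ambient temperature.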
# [2] = target: Cytochrome P450 3A4 (Homo sapiens) (UniProt P08684); experiment: qHTS Assay for Inhibitors and Substrates of Cytochrome P450 3A4 (AID 884); further: nearly all actives have a fitted effect of over 50% in size
# How it was run: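 Luminescent readout of luciferin produced by CYP3A4 (20 nM) dealkylation of Luciferin-PPXE, 25 uM (its KM). NADPH-driven reaction ran 60 min at RT after 10 min compound preincubation; data scaled to 57 uM ketoconazole as 100% inhibition.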
# [3] = target: Ubiquitin carboxyl-terminal hydrolase 1 (Homo sapiens) (UniProt O94782); experiment: Inhibitors of USP1/UAF1: Pilot qHTS (AID 504865);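 further: rhodamine fluorescence freed from ubiquitin-rhodamine substrate followed over time; top concentration of the series differs between compounds; nearly all actives have a fitted effect of over 35% in size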
# How it was run: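 In 50mM HEPES pH 7.8 containing 0.5mM EDTA, 1mM TCEP, 0.1 mg/ml BSA and 0.01% Tween-20, 1nM USP1/UAF1 is exposed to compound for 15 min, then Ub-Rho (150nM final) is added and fluorescence is read over time.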
# [4] = target: DNA dC->dU-editing enzyme APOBEC-3G (Homo sapiens) (UniProt Q9HC16); experiment: qHTS for inhibitors of Vif-A3G interactions: Validation (AID 588379)
# How it was run: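 Yellow fluorescence (Ex 488, Em 500-530) of Vif-coexpressing HeLa A3G-eYFP cells, scanned by Acumen cytometer, reports blocked A3G degradation. Cells plated at 700/well overnight at 37 deg C before compound addition, then a further overnight compound incubation at 37 deg C.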
# [5] = target: ATP-dependent 6-phosphofructokinase (Trypanosoma brucei brucei) (UniProt O15648); experiment: qHTS Assay to Find Inhibitors of T. brucei phosphofructokinase: hit validation (AID 492961);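 further: luminescence reports ADP formed as PFK phosphorylates fructose-6-phosphate with ATP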
# How it was run: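 Inhibition of parasite PFK is measured as reduced ADP formation, quantified via luciferase after ATP depletion. Assay used 0.1 mM ATP, 0.5 mM F6P, 1.25 nM enzyme, 45 min incubation.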
# [6] = S16 Schwann cell viability assay (CellTiter-Glo assay) (AID 624031);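 further: cellular ATP luminescence as a viability measure; nearly all actives have a fitted effect of over 70% in size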
# How it was run: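 Native S16 rat Schwann cells in DMEM/10% FBS without phenol red were incubated overnight, then exposed to compounds for 24 h at 37 °C/5% CO2. Viability was read as ATP luminescence (CellTiter-Glo), normalized to no-cell wells and DMSO (0%).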
# [7] = target: Glucocorticoid receptor (Homo sapiens) (UniProt P04150); experiment: GR-GFP Redistribution (AID 450;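 active means compounds whose dose series gives a full or clear partial fitted curve of increased nuclear translocation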; further: potency means the concentration at half of the fitted maximal effect); settings: U2OS GR-GFP nuclear translocation, laser cytometry, 2 h
# [8] = target: Glucocorticoid receptor (Homo sapiens) (UniProt P04150); experiment: GR-EFC Redistribution (AID 451; calls by dose curve; further: potency means the concentration at half of the fitted maximal effect); settings: CHO-K1 GR-EFC translocation, beta-gal luminescence, 2 h
# How it was run: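 CHO-K1 cells expressing nuclear EA and GR-ED fragments of b-gal; compounds titrated up to 46 uM final, 2 h at 37 C. GR nuclear translocation read as complemented b-gal luminescence after 1 h RT detection.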
# [9] = target: Mitogen-activated protein kinase 10 (Mus musculus) (UniProt Q61831); experiment: JNK3 AlphaScreen Assay (AID 530; active means well fitted curve in either direction with a large enough effect, not every such curve was filed as active;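 further: kinase came from lysate of stimulated human HepG2 cells; signal reports phosphorylation of biotinylated GST-cJun 1-79 at Ser73 with 10 µM ATP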)
# How it was run: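 HepG2 lysate (IL-1b/TNFa pre-activated) + biotin-GST-cJun 1-79 + anti-pSer73 cJun; cpd titration, 15 min RT; ATP 10 uM start; Tris pH 7.6, MgCl2, DTT, vanadate; beads in EDTA buffer; AlphaScreen.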
# [10] = qHTS Assay for Identification of Small Molecule Agonists for Thrombopoietin (TPO) Signaling Pathway (AID 917)
# How it was run: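 Cell-based luciferase reporter screen. Mouse Ba/F3 line stably expressing human TPO receptor; IL-3 removed overnight before plating. Co-treatment with compound and EC50 TPO (26 pM), 24 hrs at 37 C, then luminescence.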
# [11] = target: Muscarinic acetylcholine receptor M1 (Rattus norvegicus) (UniProt P08482); experiment: qHTS Assay for Antagonists of Acetylcholine Muscarinic M1 Receptor: Kinetic Measurement of Intracellular Calcium Response (AID 943); further: nearly all actives have a fitted effect of over 75% in size; further: potency means the concentration at half of the fitted maximal effect;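 on activity change, negative = inhibition: Fluo-4 calcium signal as peak divided by basal fluorescence over 4 min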
# How it was run: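 Quantitative HTS in CHO-M1 (rat receptor) cells: 10 min compound exposure ahead of 100 nM carbachol, Fluo-4 fluorescence followed 4 min, value expressed as peak-to-basal ratio.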
# [12] = target: alpha-glucosidase (Oryza sativa, rice) (UniProt Q653V4); experiment: Counterscreen for Glucocerebrosidase Inhibitors: qHTS Assay for Rice alpha-Glucosidase at pH 5.0 (AID 997)
# How it was run: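 Endpoint fluorogenic assay at pH 5.0: compounds (0.7 nM to 77 uM) titrated against 4 nM rice enzyme and 400 uM 4-MU-alpha-glucoside for 20 min at room temperature; NaOH/glycine stop, read ex 365/em 440 nm, Hill-fitted AC50.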
# [13] = target: Cytochrome P450 1A2 (Homo sapiens) (UniProt P05177); experiment: p450-cyp1a2 (AID 410; calls by dose curve; further: potency means the concentration at half of the fitted maximal effect)
# How it was run: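 Read-out is luminescence from luciferin produced by CYP1A2 demethylation of Luciferin-ME (100uM, at Km). Detection reagent stopped the 60 min NADPH-dependent reaction; signals were normalized to 57 uM furafylline.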
# [14] = target: Cytochrome P450 3A4 (Homo sapiens) (UniProt P08684); experiment: qHTS Assay for Activators of Cytochrome P450 3A4 (AID 885); further: nearly all actives have a fitted effect of over 65% in size
# How it was run: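 Luminescent readout of luciferin formed from 25 uM Luciferin-PPXE (KM level) by 20 nM CYP3A4 in 200 mM KPO4, with 60 min NADPH-driven reaction at room temperature after 10 min compound exposure. Ketoconazole (57 uM) defined 100% inhibition.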
# [15] = target: Muscarinic acetylcholine receptor M1 (Rattus norvegicus) (UniProt P08482); experiment: qHTS Assay for Antagonists of Acetylcholine Muscarinic M1 Receptor: Measurement of IP-One Response (AID 944); further: nearly all actives have a fitted effect of over 75% in size
# How it was run: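 Antagonism was measured as loss of carbachol-driven (EC80) IP1 accumulation in CHO cells carrying rat M1, using a homogeneous IP-One TR-FRET kit read at 620 and 665 nm.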
# [16] = qHTS profiling for inhibitors of Plasmodium falciparum proliferation (AID 504749); further: nearly all actives have a fitted effect of over 60% in size; settings: P. falciparum in erythrocytes, SYBR Green DNA, 72 h, at 28.7 µM (top of the series)
# How it was run: (§1)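 SYBR Green fluorescence (ex 485 nm, em 535 nm) reports parasite DNA after 72 h compound exposure of infected red cells at 0.3% parasitemia, 2.5% hematocrit; signal normalized to 0.29 uM artemisinin and vehicle wells.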
# [17] = test system: AS120; experiment: as above; settings: P. falciparum in erythrocytes, SYBR Green DNA, 72 h; series mostly up to 28.7 µM
# How it was run: as §1
# [18] = test system: CP203; experiment: as above; settings: P. falciparum in erythrocytes, SYBR Green DNA, 72 h; series mostly up to 28.7 µM
# How it was run: as §1
# [19] = test system: CP291; experiment: as above; settings: P. falciparum in erythrocytes, SYBR Green DNA, 72 h; series mostly up to 28.7 µM
# How it was run: as §1
# [20] = NFAT Signaling Pathway (AID 444; active means well fitted curve in either direction with a large enough effect, not every such curve was filed as active;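 further: carbachol stimulus at about its EC50 of 1 µM final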); settings: Jurkat NFAT-bla M1, carbachol, beta-lactamase ratio, 5 h
# How it was run: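 Jurkat cells with NFAT-driven β-lactamase reporter and co-expressed M1 receptor, stimulated with carbachol (final 1 uM, ~EC50), compound titration, 5 h at 37 °C. CCF4 loaded 1 h at RT; 460/530 nm ratio gave %activity and AC50.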
# [21] = at 7.69 µM (top of the series) unless noted
# Sequence of Cytochrome P450 3A4 (Homo sapiens) (P08684 whole entry, looked up): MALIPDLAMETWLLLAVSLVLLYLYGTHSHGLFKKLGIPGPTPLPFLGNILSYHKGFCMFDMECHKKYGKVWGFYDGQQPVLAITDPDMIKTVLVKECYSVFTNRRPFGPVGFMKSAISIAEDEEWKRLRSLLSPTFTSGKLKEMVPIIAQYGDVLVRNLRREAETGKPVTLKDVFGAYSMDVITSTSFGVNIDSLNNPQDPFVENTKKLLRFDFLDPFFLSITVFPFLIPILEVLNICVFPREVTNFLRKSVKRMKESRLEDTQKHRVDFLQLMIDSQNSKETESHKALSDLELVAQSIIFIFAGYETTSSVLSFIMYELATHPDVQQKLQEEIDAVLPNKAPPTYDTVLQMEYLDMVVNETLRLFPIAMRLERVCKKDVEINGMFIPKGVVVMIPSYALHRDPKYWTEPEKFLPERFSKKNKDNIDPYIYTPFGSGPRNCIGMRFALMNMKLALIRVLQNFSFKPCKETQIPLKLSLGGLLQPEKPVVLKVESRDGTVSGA
# Sequence of Muscarinic acetylcholine receptor M1 (Rattus norvegicus) (P08482 whole entry, looked up): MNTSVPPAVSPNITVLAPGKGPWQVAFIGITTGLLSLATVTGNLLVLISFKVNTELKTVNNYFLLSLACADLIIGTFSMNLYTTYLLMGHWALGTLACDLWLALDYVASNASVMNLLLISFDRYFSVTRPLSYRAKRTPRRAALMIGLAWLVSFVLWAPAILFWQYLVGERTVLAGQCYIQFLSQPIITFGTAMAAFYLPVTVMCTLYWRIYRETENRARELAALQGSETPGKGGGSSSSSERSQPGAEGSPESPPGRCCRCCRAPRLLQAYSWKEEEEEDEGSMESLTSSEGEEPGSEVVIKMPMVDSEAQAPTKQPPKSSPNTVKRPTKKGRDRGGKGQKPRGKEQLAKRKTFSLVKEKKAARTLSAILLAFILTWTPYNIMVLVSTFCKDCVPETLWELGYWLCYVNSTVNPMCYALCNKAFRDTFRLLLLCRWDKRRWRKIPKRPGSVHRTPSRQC
# Sequence of Ubiquitin carboxyl-terminal hydrolase 1 (Homo sapiens) (O94782 whole entry, looked up): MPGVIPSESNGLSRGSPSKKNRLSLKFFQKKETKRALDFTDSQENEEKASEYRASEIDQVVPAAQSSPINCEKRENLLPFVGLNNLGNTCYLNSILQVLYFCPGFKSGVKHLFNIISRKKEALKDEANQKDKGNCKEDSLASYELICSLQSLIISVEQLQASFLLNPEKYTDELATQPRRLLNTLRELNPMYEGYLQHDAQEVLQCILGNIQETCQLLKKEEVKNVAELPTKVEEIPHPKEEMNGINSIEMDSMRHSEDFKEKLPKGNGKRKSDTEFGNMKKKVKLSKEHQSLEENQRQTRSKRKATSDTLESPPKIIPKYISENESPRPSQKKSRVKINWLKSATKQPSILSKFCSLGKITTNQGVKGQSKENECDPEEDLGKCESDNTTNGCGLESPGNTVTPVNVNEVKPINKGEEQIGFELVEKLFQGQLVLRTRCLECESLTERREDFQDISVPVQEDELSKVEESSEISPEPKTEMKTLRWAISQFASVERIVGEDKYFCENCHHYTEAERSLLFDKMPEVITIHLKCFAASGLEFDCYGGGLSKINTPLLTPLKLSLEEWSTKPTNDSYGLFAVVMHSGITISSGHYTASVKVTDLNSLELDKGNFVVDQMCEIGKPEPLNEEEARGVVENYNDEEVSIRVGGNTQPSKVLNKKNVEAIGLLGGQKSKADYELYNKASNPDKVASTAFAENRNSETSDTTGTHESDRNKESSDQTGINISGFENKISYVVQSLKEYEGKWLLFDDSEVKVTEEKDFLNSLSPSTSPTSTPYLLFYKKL
# Sequence of ATP-dependent 6-phosphofructokinase (Trypanosoma brucei brucei) (O15648 whole entry, looked up): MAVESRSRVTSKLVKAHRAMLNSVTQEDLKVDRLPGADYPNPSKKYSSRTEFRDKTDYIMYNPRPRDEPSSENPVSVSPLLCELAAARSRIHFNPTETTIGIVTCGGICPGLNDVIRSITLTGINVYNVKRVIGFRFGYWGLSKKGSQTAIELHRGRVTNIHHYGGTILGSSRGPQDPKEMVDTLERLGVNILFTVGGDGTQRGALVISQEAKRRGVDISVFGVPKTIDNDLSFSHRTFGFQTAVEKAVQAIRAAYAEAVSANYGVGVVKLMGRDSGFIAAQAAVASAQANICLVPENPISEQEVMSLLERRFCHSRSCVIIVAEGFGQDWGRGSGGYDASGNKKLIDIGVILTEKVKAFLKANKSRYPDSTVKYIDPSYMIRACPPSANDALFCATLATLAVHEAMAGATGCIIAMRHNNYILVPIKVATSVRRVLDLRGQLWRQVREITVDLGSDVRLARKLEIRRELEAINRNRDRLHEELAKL
# Sequence of Glucocorticoid receptor (Homo sapiens) (P04150 whole entry, looked up, the tested form may be a part): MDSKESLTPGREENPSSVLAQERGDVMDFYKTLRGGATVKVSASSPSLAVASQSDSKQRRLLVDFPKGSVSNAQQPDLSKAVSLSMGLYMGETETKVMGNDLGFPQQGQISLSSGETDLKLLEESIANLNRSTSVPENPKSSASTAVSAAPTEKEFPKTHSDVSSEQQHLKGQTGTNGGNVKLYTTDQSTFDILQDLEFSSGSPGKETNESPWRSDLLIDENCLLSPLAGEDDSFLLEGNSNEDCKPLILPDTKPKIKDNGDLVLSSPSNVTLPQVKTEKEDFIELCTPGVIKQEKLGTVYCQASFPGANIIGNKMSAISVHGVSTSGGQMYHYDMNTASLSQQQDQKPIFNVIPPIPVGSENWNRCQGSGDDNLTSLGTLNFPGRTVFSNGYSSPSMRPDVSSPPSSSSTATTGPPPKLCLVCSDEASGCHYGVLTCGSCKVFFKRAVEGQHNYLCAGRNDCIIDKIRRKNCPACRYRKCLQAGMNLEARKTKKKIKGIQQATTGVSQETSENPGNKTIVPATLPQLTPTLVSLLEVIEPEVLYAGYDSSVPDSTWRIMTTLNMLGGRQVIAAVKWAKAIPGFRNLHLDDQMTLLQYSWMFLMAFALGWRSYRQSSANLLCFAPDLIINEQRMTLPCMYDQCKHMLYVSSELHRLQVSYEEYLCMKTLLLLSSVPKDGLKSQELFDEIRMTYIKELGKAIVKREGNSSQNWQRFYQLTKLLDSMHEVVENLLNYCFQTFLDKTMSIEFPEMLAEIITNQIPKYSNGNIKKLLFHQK
# Sequence of Cytochrome P450 1A2 (Homo sapiens) (P05177 whole entry, looked up): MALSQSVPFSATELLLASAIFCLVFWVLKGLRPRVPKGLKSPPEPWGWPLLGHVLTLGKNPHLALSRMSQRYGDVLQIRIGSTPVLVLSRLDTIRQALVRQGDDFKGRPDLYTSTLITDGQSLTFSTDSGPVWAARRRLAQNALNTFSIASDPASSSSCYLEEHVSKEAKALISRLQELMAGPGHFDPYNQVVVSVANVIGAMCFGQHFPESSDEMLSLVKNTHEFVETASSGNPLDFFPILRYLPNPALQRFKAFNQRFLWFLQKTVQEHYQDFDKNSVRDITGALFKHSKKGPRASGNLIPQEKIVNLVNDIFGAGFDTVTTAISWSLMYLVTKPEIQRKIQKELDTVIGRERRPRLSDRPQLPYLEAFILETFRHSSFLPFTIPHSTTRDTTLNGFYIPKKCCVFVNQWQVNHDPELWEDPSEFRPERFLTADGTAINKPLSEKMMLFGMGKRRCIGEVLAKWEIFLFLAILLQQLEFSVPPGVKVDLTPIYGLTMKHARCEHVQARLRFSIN
# Sequence of DNA dC->dU-editing enzyme APOBEC-3G (Homo sapiens) (Q9HC16 whole entry, looked up): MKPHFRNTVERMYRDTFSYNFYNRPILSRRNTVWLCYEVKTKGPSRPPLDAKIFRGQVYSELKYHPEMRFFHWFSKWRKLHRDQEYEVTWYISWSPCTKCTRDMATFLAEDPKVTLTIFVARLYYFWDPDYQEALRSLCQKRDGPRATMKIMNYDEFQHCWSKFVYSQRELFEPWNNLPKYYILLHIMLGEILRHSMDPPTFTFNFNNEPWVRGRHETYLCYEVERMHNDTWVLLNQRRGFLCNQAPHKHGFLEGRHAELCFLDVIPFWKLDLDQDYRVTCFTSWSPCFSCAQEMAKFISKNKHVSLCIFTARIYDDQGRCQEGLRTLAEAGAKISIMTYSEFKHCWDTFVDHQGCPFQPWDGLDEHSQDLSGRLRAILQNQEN
structure (smiles),measurement,setting,value
Cc1cc(Nc2cc(N)ncn2)c(=O)n2c1C(=O)NC21CCCCC1,Potency,[1],inactive
O=C(CCc1ccc(O)cc1)c1c(O)cc(O)cc1O[C@@H]1O[C@H](CO)[C@@H](O)[C@H](O)[C@H]1O,Potency,[2],inactive
same,Potency,[3],inactive
same,outcome,[4],inactive
CN(C)Cc1ccc(S(=O)(=O)n2ccc(/C=C/C(=O)NO)c2)cc1,Potency,[1],inactive
CC(C)n1c(/C=C/[C@H](O)C[C@H](O)CC(=O)O)c(-c2ccc(F)cc2)c2ccccc21,outcome,[5],inactive
same,outcome,[6],inactive
N=C(N)SCCc1cccc(CCSC(=N)N)c1,Potency,[7],> 46 µM
same,Potency,[8],> 46 µM
same,outcome,[9],inactive
same,outcome,[10],inactive
same,Potency,[11],4.47 µM (active)
same,outcome,[12],inactive
N=C1Sc2ccccc2C2=NCCCN12,Potency,[13],10 µM (active)
same,Potency,[8],> 46 µM
same,outcome,[9],inactive
same,Potency,[14],inactive
same,Potency,[15],inactive
same,outcome,[12],inactive
C=C1/C(=C\C=C2/CCC[C@]3(C)[C@@H]([C@H](C)CCCC(C)(C)O)CC[C@@H]23)C[C@@H](O)C[C@@H]1O,outcome,[5],inactive
same,"activity, negative = inhibition",[16]; parasite line A,-3.09%
same,"activity, negative = inhibition",[16]; parasite line B,-9.52%
same,Potency,[17],inactive
same,Potency,[18],inactive
same,Potency,[19],inactive
CN1C(=O)CCC1c1cccnc1 (stereo not drawn),Potency,[2],inactive
same,outcome,[5],inactive
same,Potency,[3],inactive
same,outcome,[4],inactive
same,outcome,[6],inactive
same,"activity, negative = inhibition",[16]; parasite line A,0.771%
same,"activity, negative = inhibition",[16]; parasite line B,4.61%
same,Potency,[17],inactive
same,Potency,[18],inactive
same,Potency,[19],inactive
COc1cc(=O)n(C)c2c(OCC(O)C(C)(C)O)cccc12 (stereo not drawn),Potency,[2],inactive
same,outcome,[4],inactive
NCCC(=O)NCCc1cnc[nH]1,Potency,[13],inactive
same,"activity change, negative = inhibition",[20]; at 17.2 µM (top of the series),-0.872%
same,"activity change, negative = inhibition",[20]; at 38 µM (top of the series),2.63%
same,Potency,[7],> 46 µM and > 20.6 µM
same,Potency,[8],> 46 µM and > 20.6 µM
same,outcome,[9],inactive
same,Potency,[14],inactive
same,outcome,[10],inactive
same,Potency,[11],inactive
same,Potency,[15],inactive
same,outcome,[12],inactive
same,Potency,[3],inactive
NC(=NCCC[C@H](N)C(=O)O)NO,Potency,[13],inactive
same,"activity change, negative = inhibition",[20]; [21],10.4% [at 38 µM]
same,Potency,[7],> 46 µM
same,Potency,[8],> 46 µM
same,outcome,[9],inactive
same,outcome,[10],inactive
same,Potency,[15],inactive
same,outcome,[12],inactive
CCn1c(=O)c2[nH]c(-c3ccccc3)nc2n(CC)c1=O,Potency,[13],1 µM (active)
same,"activity change, negative = inhibition",[20]; [21],15.8% [at 38 µM]
same,Potency,[7],> 46 µM
same,Potency,[14],inactive
same,Potency,[15],inactive
same,outcome,[12],inactive
